We go through 7 sequences from the supplement of paper PMC6555819.

What all share (assay): PBM binding z-score (relative to random genomic background probes); higher = stronger binding; sequences stand for … in GC…GCGATTGACAGCGTAGAATGAAGG
Test [1] relates to FXR:RXRa (NR concentration 270 nM, RXRa partner concentration 90 nM). The method in brief:
(§1)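 Custom Agilent 4×180K protein-binding microarrays carried double-stranded probes, each with a 34-nt variable region. These regions held direct-repeat seeds, single-nucleotide variants, half-site ablations and random human genomic background sequences. Ligand-free nuclear receptor dimers were incubated on the arrays for 1 h, antibodies against each partner (one per run) detected binding, and scanned fluorescence was regression-normalized. Binding z-scores take the random background probes as reference.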

Test [2] concerns LXRa:RXRa (NR concentration 270 nM, RXRa partner concentration 90 nM). Put shortly: as §1
The test system of test [3] is LXRa homodimer (NR concentration 270 nM). The method in brief:
as §1

Test [4] concerns LXRb:RXRa (NR concentration 270 nM, RXRa partner concentration 90 nM). The method in brief:
as §1

Test [5] concerns LXRb homodimer (NR concentration 270 nM). Put shortly:
as §1

Test [6] concerns PPARa:RXRa (NR concentration 270 nM, RXRa partner concentration 90 nM). The method in brief:
as §1

Test [7] deals with PPARg:RXRa (NR concentration 180 nM, RXRa partner concentration 90 nM). Put shortly: as §1
Test [8] has as its system PPARg:RXRa 270nM:90nM, anti-RXR (NR concentration 270 nM, RXRa partner concentration 90 nM). Put shortly: as §1
Test [9] concerns PPARg:RXRa 30nM:10nM, anti-RXR (NR concentration 30 nM, RXRa partner concentration 10 nM). The method in brief: as §1
Test [10] deals with PPARg:RXRa 90nM:30nM, anti-RXR (NR concentration 90 nM, RXRa partner concentration 30 nM). The method in brief:
as §1

Test [11] has as its system PPARg:RXRa DBDmut IVT, anti-RXR (DBD mutation: RXRa K156A/R161A, NR concentration 270 nM, RXRa partner concentration 90 nM). The method in brief:
as §1

Test [12] deals with PPARg:RXRa IVT, anti-PPARg (NR concentration 270 nM, RXRa partner concentration 90 nM). The method in brief: as §1
The test system of test [13] is PPARg DBDmut:RXRa IVT, anti-PPARg (DBD mutation: PPARg1 K132A/R137A, NR concentration 270 nM, RXRa partner concentration 90 nM). Put shortly: as §1
Test [14] deals with PPARg DBDmut IVT, anti-PPARg (DBD mutation: PPARg1 K132A/R137A, NR concentration 270 nM). The method in brief: as §1
Test [15] concerns PPARg homodimer (NR concentration 180 nM). The method in brief: as §1
Test [16] relates to PXR:RXRa (NR concentration 270 nM, RXRa partner concentration 90 nM). The method in brief: as §1
Test [17] relates to PXR homodimer (NR concentration 270 nM). Put shortly:
as §1

For test [18], the system named is RARa:RXR (NR concentration 270 nM, RXRa partner concentration 90 nM). Put shortly: as §1
The test system of test [19] is RARa homodimer (NR concentration 270 nM). The method in brief:
as §1

For test [20], the system named is RARb:RXRa (NR concentration 270 nM, RXRa partner concentration 90 nM). The method in brief: as §1

As for CCTACTGGGCCTAGGTCATTGATCAGTCAAAGCA, the PBM binding z-score in [1] was 0.983; in test [2], 1.42; in test [3] it was 0.403; in test [4] it was 1.31; in test [5], -0.469; in test [6], 1.77. Besides, the PBM binding z-score in test [7] was 0.62; in test [8] it was 1.47; in test [9] it was -0.181; in test [10], 1.03; in test [11], -0.391; in [12], 1.13. The PBM binding z-score in [13] was -1.99; in test [14] it was -1.42; in [15], 1.21; in test [16], 0.949; in test [17], -0.0903; in test [18], 1.57. Also, the PBM binding z-score was -0.574 in test [19] and 1.94 in test [20].
On to CTCGAAAGGTAGTGCTCAGGTGAGTATACCAAAC, for which the PBM binding z-score in test [1] was -0.118; in test [2] it was -0.487; in [3] it was -0.334; in test [4], -0.319; in test [5], -0.503; in test [6] it was -0.373. In addition, the PBM binding z-score in test [7] is -0.362; in [8], -0.344; in test [9], -0.375; in test [10], -0.618; in test [11], -0.0569; in test [12] it was -0.0512. Moreover, the PBM binding z-score is -0.21 in test [13]; -0.517 in test [14]; -0.0331 in test [15]; -0.295 in test [16]; -0.0771 in [17]; 0.238 in test [18]. Besides, the PBM binding z-score in [19] was 0.44; in test [20], -0.123.
For the sequence CGTCCAAGGTCAGAGTGGTCAGTGAATGCCGAGT, the PBM binding z-score in test [1] was 4.91; in test [2], 3.23; in test [3], 0.338; in test [4], 2.49; in test [5], -0.0536; in [6], 3.83. The PBM binding z-score is 1.79 in test [7]; 2.5 in test [8]; 0.0236 in test [9]; 1.35 in [10]; 2.5 in [11]; 2.37 in test [12]. In addition, the PBM binding z-score is -0.175 in test [13]; -0.939 in test [14]; 2.59 in [15]; 2.78 in test [16]; 1.03 in test [17]; 3.16 in test [18]. The figures for the PBM binding z-score in test [19] and in test [20] were 0.908 and 4.8, respectively.
As to CCTAGCAGGCCAATCTGGGTCACTCAGGGCTTGA, the PBM binding z-score is 0.175 in [1]; 0.973 in test [2]; -0.637 in [3]; 0.336 in [4]; -1.06 in test [5]; 2.61 in test [6]. The PBM binding z-score in test [7] is 1.81; in test [8], 2.15; in [9], -0.232; in [10], 1.52; in [11], 3.91; in [12], 4.83. For the same sequence, the PBM binding z-score is 0.915 in test [13]; -1.07 in test [14]; 0.808 in test [15]; 0.386 in test [16]; -0.579 in [17]; 1.64 in test [18]. Also, the PBM binding z-score in test [19] is -0.57; in test [20], 1.35.
GTACCAAGGTGAATAGTTCGTTGATGAGTAGGCG: the PBM binding z-score in [1] was 0.539; in [2], 0.334; in test [3] it was -0.116; in [4], 0.214; in test [5], -0.29; in test [6], 1.24. The PBM binding z-score is 0.857 in [7]; 1.06 in [8]; -0.033 in [9]; 0.842 in test [10]; 1.57 in test [11]; 1.94 in [12]. Also, the PBM binding z-score in test [13] is 0.321; in test [14], 0.393; in [15], 0.906; in test [16], 0.39; in [17] it was 0.918; in test [18] it was 0.576. For the same sequence, the results for the PBM binding z-score in [19] and in test [20] were 0.742 and 1.94, respectively.
TCACATAGGTAATACAGGTGAAAGTCGGCATCTA: the PBM binding z-score in [1] is 0.672; in test [2], 0.976; in [3], 0.424; in test [4], 0.83; in [5], 0.142; in test [6], 1.66. The PBM binding z-score came to 1.04 in [7]; 2.47 in test [8]; 3.63 in test [9]; 3.03 in [10]; 2.54 in test [11]; 1.8 in test [12]. The PBM binding z-score was 1.44 in test [13]; 0.888 in test [14]; 0.824 in test [15]; 0.746 in test [16]; 0.212 in [17]; 1.26 in test [18]. Also, the PBM binding z-score was determined as 0.821 in test [19] and 0.68 in test [20].
As to CGTCAAAGTTCAACTAAGGTATCGTAAAGCACGC, the PBM binding z-score in test [1] came to 7.21; in test [2], 6.22; in [3] it was 4.37; in [4], 4.24; in [5] it was 2.23; in [6] it was 5.15. The PBM binding z-score was determined as 4.83 in [7]; 5.57 in [8]; 2.02 in test [9]; 4.5 in test [10]; 0.0447 in [11]; 1.92 in [12]. The PBM binding z-score in test [13] was determined as 1.2; in test [14], 0.78; in test [15], 3.06; in test [16] it was 5.09; in [17], 3.7; in test [18] it was 4.2. Further, the PBM binding z-score in test [19] was found to be 2.1; in [20], 5.24.
